A selection: hits, their analogues and other compounds. The true share with any hit is near 8.1%.
PD-1 reversal = reversal of PD-1 mediated T-cell inhibition; primary human CD4 T cells, PD-L1 beads, CellTiter-Glo 96 h; activation, % (concentration not given with the values); 29,000 tested, under 10 active; call rule not given here;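 note: 0% = median vehicle wells and 100% = positive control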
Shh pathway inh = blocks Sonic Hedgehog signaling | Shh-LIGHT2 Gli-luciferase reporter, 30 h | 2.1% of 22,000 active | inhibition, % (test concentration not listed);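 active = mean inhibition across valid replicates above about 65%, limit read from the data; inconclusive = mean under the limit, yet half or more replicates past it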;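 note: pathway switched on by Shh-conditioned medium diluted 1 in 25 in low serum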
NOMO-1 viab = STK33 inhibitor candidate reducing NOMO-1 cell viability; NOMO-1 AML viability, CellTiter-Glo luminescence, 72 h; inhibition, % (concentration not given with the values); 7.5% of 37,000 active; in the data active = inhibition above about 80%; inconclusive = no clear call, values can overlap the other calls
MITF inh = blocks MITF activity | AID 2240 | TRPM1 promoter luciferase, luminescence, 24 h | inhibition, % (no concentration beside the values) | 0.28% of 37,000 active; in the data active = inhibition above about 85%; inconclusive = no clear call, values can overlap the other calls; inactive = below about 68%;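 note: human melanocyte line stably carrying TRPM1 promoter luciferase reporter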
Numbers without * were called inactive; ? = inconclusive; / = not tested or not shown.

SMILES | PD-1 reversal | Shh pathway inh | NOMO-1 viab | MITF inh
CCC(=O)c1ccc2c(c1)N(CC(C)N(C)C)c1ccccc1S2 (stereo unspecified) | / | 53 | 84* | -4
COC(=O)c1c(NC(=O)C2CC(=O)NN2Cc2ccccc2)sc2c1CCC2 (stereo unspecified) | -7 | / | 44 | 17
CC(C)NC(=O)N(C)C[C@H]1Oc2c(NC(=O)Nc3ccc(C(F)(F)F)cc3)cccc2C(=O)N([C@@H](C)CO)C[C@H]1C | -4 | 21 | 121* | 24
NC(=O)CSc1oc(-c2ccc(F)cc2)nc1S(=O)(=O)c1ccc(Cl)cc1 | 3 | / | 23 | 17
CCOC(=O)Nc1cccc(NC(=O)CC2c3ccccc3Oc3ccccc32)c1 | 0 | / | 72 | 89*
C[C@H]1CN([C@@H](C)CO)C(=O)Cc2cc(NC(=O)Nc3ccc(C(F)(F)F)cc3)ccc2O[C@@H]1CN(C)S(=O)(=O)c1ccccc1 | 2 | / | 5 | 26
Cc1nc(SCC(=O)c2cc3ccccc3oc2=O)c(C#N)c(C)c1C | / | / | 110* | -42
COc1cccc2c1C(=O)c1c(O)c3c(c(O)c1C2=O)C[C@@](O)(C(=O)CO)C[C@@H]3O[C@H]1C[C@H](N)[C@H](O)[C@H](C)O1 | -21 | 90* | 99* | 71
O=C(/C=C/c1ccccc1)CC(O)(c1ccccc1)C(F)(F)F (stereo unspecified) | -36 | 37 | 122* | 41
C[C@H]1CN([C@@H](C)CO)C(=O)Cc2cc(NC(=O)Nc3ccc(C(F)(F)F)cc3)ccc2O[C@H]1CN(C)Cc1ccc(C(=O)Nc2ccccc2N)cc1 | -2 | / | 127* | 34
C[C@H]1CN([C@@H](C)CO)C(=O)Cc2cc(NC(=O)C3CC3)ccc2O[C@@H]1CN(C)S(=O)(=O)c1ccc(Cl)cc1 | / | 1 | 9 | -1
COc1cc(Br)cc(CNc2cc(C)on2)c1O | -1 | 3 | 0 | 9
C[C@H]1CN([C@@H](C)CO)C(=O)Cc2cc(NC(=O)CCC(F)(F)F)ccc2O[C@H]1CN(C)Cc1ccc(C(=O)Nc2ccccc2N)cc1 | -5 | / | 139* | 15
COc1c(C=O)c(O)cc2c1C(=O)c1ccccc1C2=O | -2 | -28 | 96* | 19
C[C@@H]1CCCCO[C@H](CN(C)CC2CCCCC2)[C@@H](C)CN([C@H](C)CO)C(=O)c2cc(NC(=O)CCC(F)(F)F)ccc2O1 | -2 | -8 | 12 | -11
O=C(/C=C/Sc1ccccn1)c1ccccc1 | -3 | ? | 114* | 65
O=C(Nc1nc(-c2ccccc2)cs1)C12CC3CC(CC(C3)C1)C2 | 0 | -86 | 108* | -20
Cc1ccc(S(=O)(=O)N(C)C[C@H]2OCCCC[C@@H](C)Oc3ccc(NS(=O)(=O)c4ccccc4)cc3C(=O)N([C@H](C)CO)C[C@@H]2C)cc1 | -6 | 60 | 36 | 29
Cc1noc(C)c1S(=O)(=O)Nc1ccc2c(c1)C(=O)N([C@H](C)CO)C[C@@H](C)[C@H](CN(C)Cc1ccc3c(c1)OCO3)O2 | / | 2 | 10 | 3
CCOC(=O)c1cnc(S/C=C/C(=O)c2ccc(C)cc2)nc1N | -48 | 33 | 120* | 30
CC(C)NC(=O)Nc1ccc2c(c1)CC(=O)N([C@@H](C)CO)C[C@H](C)[C@@H](CN(C)C(=O)Nc1ccc3c(c1)OCO3)O2 | 0 | 21 | 4 | 9
Cn1c(=N)n(CCCOc2ccc(F)cc2)c2ccccc21 | -2 | 58 | 94* | -15
C[C@@H]1CN([C@H](C)CO)C(=O)Cc2cc(NC(=O)CCCCCC(=O)Nc3ccccc3N)ccc2O[C@H]1CN(C)Cc1ccc(C(F)(F)F)cc1 | 1 | / | 114* | 12
CC1CCCCN1CCCNC(=O)Nc1ccc(Cl)cc1 (stereo unspecified) | 1 | 51 | 19 | -18
Cc1coc(C)c1C(=O)CC1(O)C(=O)N(Cc2ccccc2)c2ccccc21 (stereo unspecified) | 2 | / | 16 | 41
SMILES | PD-1 reversal | Shh pathway inh | NOMO-1 viab | MITF inh
C[C@H](CO)N1C[C@H](C)[C@H](CN(C)C(=O)Nc2ccc3c(c2)OCO3)Oc2ccc(NC(=O)Nc3ccc(C(F)(F)F)cc3)cc2C1=O | -2 | 7 | 99* | 18
Cc1ccc(S(=O)(=O)N(C)C[C@@H]2Oc3c(NC(=O)Nc4ccccc4)cccc3C(=O)N([C@H](C)CO)C[C@@H]2C)cc1 | -4 | 121* | 47 | 32
Cc1ccc(S(=O)(=O)Nc2ccc3c(c2)CC(=O)N([C@@H](C)CO)C[C@H](C)[C@@H](CN(C)S(=O)(=O)c2cn(C)cn2)O3)cc1 | / | -16 | 9 | -18
C[C@@H]1CN([C@@H](C)CO)C(=O)c2cc(NC(=O)Cc3ccccc3)ccc2O[C@H]1CN(C)S(=O)(=O)c1ccccc1 | 0 | 19 | 2 | -1
CCOC(=O)c1cnc(SCC(=O)Nc2ccc(Cl)cc2Cl)nc1N | -6 | / | 71 | 17
C[C@H](CO)N1C[C@H](C)[C@H](CN(C)S(=O)(=O)c2ccc(Cl)cc2)Oc2ccc(NC(=O)CCC(F)(F)F)cc2CC1=O | / | -12 | 121* | 19
Cc1onc(-c2ccccc2)c1C(=O)NCCCn1ccnc1 | 1 | / | 3 | -9
C[C@@H]1CN([C@H](C)CO)C(=O)c2cc(NC(=O)Nc3ccc(F)cc3)ccc2O[C@H]1CN(C)Cc1ccc(Oc2ccccc2)cc1 | -3 | / | 71 | -1
Cc1ccc(-c2ccc(CCC(=O)O)n2-c2ccc(N(C)C)cc2)cc1 | 0 | / | 19 | 0
O=C(CC1(O)C(=O)N(Cc2ccc(Cl)cc2)c2ccccc21)c1cc2ccccc2oc1=O (stereo unspecified) | -3 | / | 120* | 11
COc1ccc(NC(=O)CN2CCN(S(=O)(=O)N(C)C)CC2)cc1 | 3 | / | -8 | -14
O=C(Cn1nc(-c2cccc([N+](=O)[O-])c2)c2ccccc2c1=O)NCC1CCCO1 (stereo unspecified) | 0 | / | 6 | -13
C=CCNC(=O)CSc1nccc(-c2sc3sc(Br)c(C)c3c2C)n1 | -1 | 33 | 110* | 19
CCN1C(=O)C=CC1=O | 4 | -46 | 98* | -7
Cc1ccc2ccc(C(Nc3ccccn3)c3cccc([N+](=O)[O-])c3)c(O)c2n1 (stereo unspecified) | -13 | / | 112* | 52
C[C@@H]1CN([C@@H](C)CO)C(=O)c2cccc(NC(=O)c3nc4ccccc4s3)c2O[C@@H]1CN(C)S(=O)(=O)c1ccccc1 | 0 | -44 | 102* | 37
CCC(Sc1nnnn1-c1ccccc1)C(=O)Nc1sc2c(c1C#N)CCCC2 (stereo unspecified) | 0 | 68* | 4 | 16
COc1ccc(CC(N)C(=O)N[C@H]2[C@@H](O)[C@H](n3cnc4c(N(C)C)ncnc43)O[C@@H]2CO)cc1 (stereo partly specified) | -25 | 97* | 98* | 92*

Assay outcomes as filed in PubChem BioAssay.
